HT1080 IDH1KD tx – kills HT-1080 cells with IDH1 knockdown | HT-1080 IDH1 knockdown viability, ATP luminescence, 48 h | Potency, µM (titrated, usually from 46.1 µM), hits mostly cytotoxic | 2% of 360,000 active | AID 686971
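In this qHTS, HT-1080 cells depleted of IDH1 are exposed for 48 h at 37 °C to compound titrations. Toxicity is scored from CellTiter-Glo luminescence, with DMSO as full viability and medium alone as none.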
HT1080NT lethal – kills 2HG-producing HT-1080-NT fibrosarcoma cells; HT-1080-NT fibrosarcoma viability, CellTiter-Glo ATP luminescence, 48 h; Potency, µM (doses to about 46.1 µM), hits mostly cytotoxic; 1.6% of 360,000 active; AID 686970;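 note: NT is the 2HG producing partner of a matched IDH1 knockdown line; nearly all actives have a fitted effect of over 55% in size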
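Read-out is CellTiter-Glo luminescence after 10 minutes at room temperature, following 48 hours' compound treatment of HT-1080-NT cells (750 cells/well, RPMI, 5% FBS, 37 degrees C).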
IL1B secr inh – blocks inflammasome-driven IL-1 beta release. AID 743279. 4.7% of 360,000 active. activity change, % at 57.5 µM. THP-1 LPS/ATP IL-1B secretion, AlphaLISA, 16 h; hits give low values; in the data active = activity change below about -50%; inconclusive = mostly about -30% to -49%
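THP-1 cells pretreated 1 hr with compounds (up to 57.5 uM final), then stimulated with LPS (250 ng/mL final) plus ATP (1.25 mM final); secreted IL-1B measured by AlphaLISA after 16 hr, decreased signal indicating inhibition.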
TDP1 cell noCPT – qHTS for Inhibitors of human tyrosyl-DNA phosphodiesterase 1 (TDP1): qHTS in cells in absence of CPT; DT40 Tdp1-/- hTDP1 cells, no CPT, ATP luminescence, 48 h; Potency, µM (doses to about 46.2 µM), hits mostly inhibitors; 15% of 420,000 active; note: nearly all actives have a fitted effect of over 55% in size
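Stably hTDP1-transfected Tdp1-null chicken DT40 cells were treated with library compounds minus camptothecin and grown for at least 48 hr at 37 °C, after which cellular ATP was quantified by luminescence.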
DT40 TDP1 CPT – DT40-hTDP1 cell growth loss with CPT; chicken DT40 Tdp1-/-;hTDP1 cells + 20 nM CPT, ATP luminescence, 48 h; Potency, µM (highest dose often 46.2 µM), hits mostly inhibitors; 12% of 420,000 active; AID 686979; note: nearly all actives have a fitted effect of over 55% in size
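Cell growth measured by CellTiter-Glo luminescence after a minimum 48 h, 37 C compound exposure with 20 nM CPT in Tdp1-knockout DT40 cells stably expressing hTDP1, seeded 400/well; qHTS titration format.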
A number is an active result; 0 = inactive; ? = inconclusive; - = no result shown; [ ] = remark or other dose. Shown are actives, neighbours in structure and some others; about 19% of the full set was active somewhere. Unless noted, calls come from the whole dose curve; as a rule, active = well fitted curve in the direction sought with a large enough effect; inconclusive = small, poorly fitted or top-dose-only effect, or another doubt; inactive = no such curve, though single readings can be large; an effect the other way counts as inactive or inconclusive.

SMILES	HT1080 IDH1KD tx	HT1080NT lethal	IL1B secr inh	TDP1 cell noCPT	DT40 TDP1 CPT
OC(CNC1CCCC1)COc1ccc(Cl)cc1 (stereo unspecified)	0	0	?	?	?
CCC1CN(C(=O)N2CCC(C(=O)NCCc3ccc(OC)cc3OC)CC2)c2cc(C)ccc2O1 (stereo unspecified)	-	-	-	16µM	21µM
Cc1nc2c(C(=O)NCc3ccccc3Cl)cnn2c(C)c1Cc1c(F)cccc1Cl	-	-	-	8.2µM	8.2µM
O=C(C(=O)N1CCC(Cc2ccccc2)CC1)c1ccccc1	0	0	0	16µM	?
Cc1ccc(CN(Cc2cc3cc4c(cc3[nH]c2=O)OCCO4)Cc2nnnn2Cc2ccco2)cc1	?	0	?	?	?
CC1(C)C=C(c2ccc(C=O)s2)CC(C)(C)N1C=O	0	0	0	0	0
CN(Cc1ccccc1)S(=O)(=O)c1ccc(Cl)c(C(=O)N2CCC(C(N)=O)CC2)c1	0	0	0	10.3µM	23.1µM
CCc1ccc(CNC(=O)c2cc(-c3ccc(Br)s3)nc3ccccc23)cc1	-	-	-	18µM	?
CCOC(=O)c1c(C)n(-c2ccccc2)c2ccc(OC(=O)c3c(F)cccc3F)cc12	-	-	-	0	0
Cc1cc(C)n(-c2nc3cc(Cl)ccc3nc2N2CCN(c3cccc(C)c3C)CC2)n1	-	-	-	0	0
CC(C)[C@H](NC(=O)C1CCN(C(=O)[C@@H]2CCCN2)CC1)C(=O)NCc1ccc(F)cc1	0	0	0	0	0
Cc1ccc(C)c(NS(=O)(=O)c2c(C)nc3sccn3c2=O)c1	0	0	0	0	0
COc1ccc(Cl)cc1NC(=O)CN(C)C(=O)c1cccc(-n2cnnn2)c1	0	0[9.24 µM]	0	0	0
CN(c1ccccc1)S(=O)(=O)c1cccc(NC(=O)CSc2nnc(N)s2)c1	0	0	0	8.2µM	8.2µM
Cc1c(C(=O)NCc2ccccc2)oc2ccc(S(=O)(=O)N3CCC4(CC3)OCCO4)cc12	0	0	0	20.6µM	?
CCCN(C(=O)COC(=O)CCOc1ccccc1C)c1c(N)n(Cc2ccccc2)c(=O)[nH]c1=O	0	0	0	0	0
O=c1ccc(-c2ccccc2)nn1Cc1ccc(Cl)cc1	0	0	0	16µM	?
Cc1cccc(C)c1OCCNC(=O)C(=O)NCc1ccco1	2.6µM	1.6µM	0	2.3µM	1.8µM
COc1cc(C(=O)NCCCc2nc3ccccc3n2CC(C)C)cc(OC)c1OC	-	-	-	?	21µM
O=C(O)/C=C\c1cc2c(cc1[N+](=O)[O-])OCO2	0	0	0	0	0
CCN(CC(=O)Nc1ccc2c(c1)OCO2)Cc1nc2ccccc2c(=O)[nH]1	0	0	0	?	?
CCn1cc(/C=N\NC(=O)c2ccc3c(c2)c(C)c(C)n3Cc2ccccc2)c(C)n1	0	0	0	16µM	13µM
Cc1ccc(-n2cc(-c3ccccc3)c3c(N4CCCCC4)ncnc32)cc1	-	-	-	23µM	21µM
Cc1cccc(-c2cccc(C(=O)N3CCc4c(cnc(C)c4CNC(=O)c4cncs4)C3)c2)c1	-	-	-	?	0[9.04 µM]
O=C(CN1C(=O)COc2ccccc21)Nc1ccc(N2CCOCC2)cc1	0	?	0	0	0
SMILES	HT1080 IDH1KD tx	HT1080NT lethal	IL1B secr inh	TDP1 cell noCPT	DT40 TDP1 CPT
COc1ccc(C(=O)Nc2nc3ccccc3[nH]2)cc1	?	?	0	23µM	16µM
CCOC(=O)c1sc(-c2ccc(Cl)cc2)nc1O	0	0	0	0	0
COc1cc(C(CCN2CCCCC2)c2c(OC)cc(OC)c3c(-c4ccccc4)cc(=O)oc23)cc(OC)c1OC (stereo unspecified)	0	0	?	?	18µM
O=C(Nc1ccc(NC(=O)c2cc3ccccc3o2)cc1)c1ccccc1	-	-	-	0	0
CC(=O)N1C(=O)c2cccc3cccc(c23)C(=O)N1C(C)=O	0	0	0	0	0
CCc1ccc(C2CC(=O)Nc3cc4c(cc32)OCO4)cc1 (stereo unspecified)	-	-	-	?	0
O=C(Cc1ccc(S(=O)(=O)N2CCOCC2)s1)N1CCN(c2cccc(C(F)(F)F)c2)CC1	0	0	0	3.7µM	7.3µM
O=C(c1cccc(Br)c1)c1cn(-c2ccccc2)nc1C(=O)c1ccccc1	0	0	0	16.4µM	18.4µM
COc1ccc2oc(=O)c(-c3cn4c(n3)sc3cc(F)ccc34)cc2c1	-	-	-	0	0
COc1cccc(N2CC(NC(=O)C3CCCCC3)CC2=O)c1 (stereo unspecified)	-	-	-	0	0
CCc1nc2ccccc2c(C(=O)OCc2nc3ccccc3c(=O)[nH]2)c1C	18µM	10µM	-56	4.6µM	3.3µM
COc1cc(-c2nc3sccn3c2Nc2cccc(C)c2)ccc1O	-	-	-	16µM	?
COC(=O)c1ccc(C)c(NC(=O)c2nn(C)c(=O)c3ccccc23)c1	0	0	0	0	0
CC1(C(=O)NS(=O)(=O)c2ccc(F)cc2F)CCN1C(=O)CC(c1ccccc1)c1ccccc1 (stereo unspecified)	0	0	0	?	?
Cc1cc(C)c(NC(=O)CN2c3ccccc3S(=O)(=O)c3ccccc32)c(C)c1	-	-	-	0	0
Cc1cccc(NC(=O)CSc2nnc(N)s2)c1	-	-	-	0	0
O=C1NC(Cc2ccccc2)C(=O)N1CC(=O)N1CCCc2ccccc21 (stereo unspecified)	0	0	0	?	0
CCCN(CCC)S(=O)(=O)c1ccc(NC(=O)c2cc(C(=O)OC)cc([N+](=O)[O-])c2)cc1	0	0	0	26µM	23µM
N#Cc1ccc(OS(=O)(=O)c2ccc(-c3ccon3)s2)cc1	0	0	?	?	11.6µM
COc1cc(CN2CCN(c3cccc(Cl)c3)CC2)cc(OC)c1OC	7.08µM	8.91µM	0	5.8µM	7.31µM
C/C(CC(=O)NCc1ccco1)=N\NC(=O)COc1ccc(Cl)cc1Cl	?	21µM	0	21µM	18µM
COc1ccc(C(=O)O/N=C(\N)c2ccc(Cl)cc2)cc1	0	0	0	0	0
COc1cc(CNC(=O)c2ccc(Cn3nc(C)c(Cl)c3C)o2)cc(OC)c1	?	?	0	8.2µM	?
Cc1cc(NC(=O)COc2ccccc2C)ccc1NC(=O)c1cccs1	0	0	-62	12µM	0
Cc1nnsc1C(=O)NC(C)c1ccccc1 (stereo unspecified)	0	0	0	0	?
S=C(N/N=C/c1cccs1)NC1CC2CCC1C2 (stereo unspecified)	?	?	-	?	0
CCNC(=S)Nc1cccc(S(=O)(=O)NC2=NCCC2)c1	0	0	0	0	0
Cc1ccc2[nH]c3c(c2c1)CN(C(=O)CN1CCN(c2cccc(C)c2C)CC1)CC3	18µM	?	0	21µM	23µM
CCN(CC)CCn1c(SCC(=O)NCCC2=CCCCC2)nc2c(sc3ccccc32)c1=O	0	0	-60.3	?	?
COc1ccc(OC)c(S(=O)(=O)CC(=O)c2cc3ccc(OC)cc3oc2=O)c1	0	0	0	0	0
